Test results from PubChem BioAssay (NCI).
About 83,000 compounds went through this panel and 20% of them were active in at least one assay; those are over-represented in the sample as a whole.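 Assay: single dose, 48 h. Readout: percent growth (0 = no net growth; negative = cell death). Active: <10.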 A number with no mark means an inactive call. Activity calls are given as the source filed them.

Key:
Test in all cases: NCI-60 one-dose screen, 48 h (100 = growth as untreated, 0 = no growth, -100 = all killed)
Conditions in all cases: 10 µM unless noted
[1] = test system: HCT-15 colon
[2] = test system: HT29 colon
[3] = test system: SNB-75 CNS
[4] = test system: SNB-19 CNS
[5] = test system: U251 CNS
[6] = test system: SK-MEL-5 melanoma
[7] = test system: UACC-62 melanoma
[8] = test system: LOX IMVI melanoma
[9] = test system: SK-MEL-28 melanoma
[10] = test system: SK-MEL-2 melanoma
[11] = test system: EKVX NSCLC
[12] = test system: SN12C renal
[13] = test system: UO-31 renal
[14] = test system: TK-10 renal
[15] = test system: ACHN renal
[16] = test system: CAKI-1 renal
[17] = test system: A498 renal
[18] = test system: CCRF-CEM leukemia
[19] = test system: MOLT-4 leukemia

Compound	growth [1]	growth [2]	growth [3]	growth [4]	growth [5]	growth [6]	growth [7]	growth [8]	growth [9]	growth [10]	growth [11]	growth [12]	growth [13]	growth [14]	growth [15]	growth [16]	growth [17]	growth [18]	growth [19]
Cn1c(NCCc2ccc(O)c(O)c2)nc2c1c(=O)n(Cc1ccc(Br)cc1)c(=O)n2C	42.7%	96.8%	74.6%	79.8%	82.8%	57.6%	82%	87.9%	82.6%	89.8%	79.9%	72.7%	30%	68.8%	32.9%	74.7%	106%	23%	29.3%
Cc1ccc(/C=C2\SC(=S)N(CC(=O)NCCCN3CCOCC3)C2=O)cc1	96.3%	109%	87.2%	94.5%	100%	97.1%	99.7%	91.7%	100%	107%	93.7%	92.1%	83.9%	117%	90.5%	89.4%	96.1%	104%	101%
CC1SC(c2ccc(N(C)C)cc2)N(NC(=O)C(O)(c2ccccc2)c2ccccc2)C1=O (stereo not given)	83.8%	93.8%	96.6%	110%	91.4%	98.8%	79.9%	87.7%	111%	104%	93.5%	110%	47.7%	89.4%	94%	91.2%	101%	65.1%	72%
Cc1cc(C)nc(SC2=C(Nc3ccc(C)c(Cl)c3)C(=O)N(Cc3ccccc3)C2=O)n1	63% [30 µM]	46% [30 µM]	58.9% [30 µM]	78.2% [30 µM]	68.8% [30 µM]	62.2% [30 µM]	49.7% [30 µM]	75.9% [30 µM]	94.2% [30 µM]	85.3% [30 µM]	52.7% [30 µM]	66.9% [30 µM]	16.7% [30 µM]	84.8% [30 µM]	81% [30 µM]	54.3% [30 µM]	69.5% [30 µM]	35.3% [30 µM]	7.47% [30 µM] (active)
CCOc1nc(-c2ccccc2)cc2c(O)c(C(=O)O)[nH]c(=O)c12	106%	104%	81.3%	94.3%	104%	90.6%	110%	95.2%	138%	95.3%	98.2%	111%	87.1%	134%	100%	105%	119%	83%	92.4%
O=C1NC(=Nc2ccc(O)cc2)S/C1=C\c1cccc(Cl)c1	30.1%	109%	70.9%	73.5%	59.3%	70.6%	80.9%	53.4%	94.7%	109%	84.2%	82%	42.5%	97.3%	84.5%	70%	50.1%	27.1%	45.4%
COc1ccc2c(c1)c(-c1nonc1-c1cn(C)c3ccccc13)cn2C	25.7%	8.38% (active)	-6.82% (active)	34.9%	32.8%	13.3%	38%	47.2%	63.1%	41.4%	51.7%	47.8%	35.1%	59.2%	48.6%	30.1%	3.63% (active)	25.7%	30.2%
O=C1CSC(=S)N1CCc1ccc(O)cc1	59.3%	107%	71.3%	93%	100%	97.1%	87.5%	77.1%	101%	103%	97.8%	81.6%	60.3%	68.7%	91.4%	81.4%	97%	51.1%	93.4%
Nc1ccc(-c2cc3c(NCc4ccccc4)ncnc3s2)cc1	82.2%	103%	89.2%	73.6%	82.4%	55.7%	71.8%	84.2%	92.3%	85.1%	57.9%	72.6%	58.5%	50.2%	52.7%	63.1%	52.6%	81.9%	83.7%
COc1ccc(Nc2c3c4c(cccc4[nH]c2=O)C(=O)c2ccccc2-3)cc1	-4.37% (active)	-32.1% (active)	0.39% (active)	25.8%	3.3% (active)	-42.3% (active)	38.3%	23.9%	71.1%	40.2%	42.3%	40%	30.3%	28.6%	24.2%	11.7%	23%	-0.546% (active)	1.81% (active)
O=C1Nc2cc(-c3ccc(O)cc3)ccc2/C1=C/c1ccc[nH]1	7.26% (active)	8.88% (active)	19%	27.8%	18.9%	-17.3% (active)	15.7%	-6.81% (active)	23.6%	2.16% (active)	12%	13.6%	-3.39% (active)	17.7%	4.81% (active)	2.43% (active)	-3.08% (active)	6% (active)	7.4% (active)
C=C1c2nc3ccccc3n2C=C(c2ccc(Cl)cc2)N1Cc1ccc(OC)cc1	67.3%	88.8%	103%	79.1%	92.8%	72.3%	68%	87.5%	88.9%	70.4%	71.3%	92.2%	52.2%	138%	89.5%	85.7%	90.5%	86.3%	64.8%
C#CCOc1ccc2ncnc(NCc3cccc(NC(=O)CCl)c3)c2c1	22.6% [8.25 µM]	19.9% [8.25 µM]	55.7% [8.25 µM]	37.8% [8.25 µM]	-19.2% [8.25 µM] (active)	23.8% [8.25 µM]	31.8% [8.25 µM]	46.7% [8.25 µM]	58.1% [8.25 µM]	39.7% [8.25 µM]	65.6% [8.25 µM]	25.8% [8.25 µM]	84.9% [8.25 µM]	74.1% [8.25 µM]	39.5% [8.25 µM]	73.3% [8.25 µM]	77.9% [8.25 µM]	4.16% [8.25 µM] (active)	3.48% [8.25 µM] (active)
C=C1c2nc3ccccc3n2C=C(c2ccc(OC)cc2)N1Cc1ccccc1	73.8%	73.2%	109%	79.3%	80.5%	87.1%	88.6%	91.1%	119%	57.7%	62.6%	98.7%	54.6%	118%	96.2%	101%	69.7%	78.9%	71.5%
O=C1/C(=C/c2ccccc2)SC(=S)N1CCc1ccc(O)cc1	100%	102%	81.1%	90.4%	97.3%	97%	77%	89.2%	103%	101%	91.9%	91.3%	65%	99.9%	93.9%	73.3%	92.1%	74.2%	88.6%
